What is called Inhibition is the drop in the measured response relative to a control, in per cent. Read a low Inhibition as a response near the control.

For 40 compounds, Inhibition results are on record in ChEMBL document CHEMBL1157539, “Thousands of chemical starting points for antimalarial lead identification” (Nature, 2010).

The subject of the assay is HepG2. The assay can be described thus: GSK_TCMDC: Percent inhibition of human HepG2 cell line. Test compounds present at 10uM. The format is functional.
Take `Cc1noc(C)c1-c1ccc(C(=C2CCCCCC2)c2ccc(O)cc2)cc1`: the Inhibition is reported as 0%. `COc1ccc(C2N=C(N)N=C(N)N2c2ccc(Cl)cc2)cc1OC.Cl` (stereo not given) registered an Inhibition of 4%. With `N=C(N)Nc1nc(-c2cccc(NC(=O)NCCc3c[nH]c4ccc(OCc5ccccc5)cc34)c2)cs1`, the Inhibition was determined as 0%. Take `CC1CN(Cc2ccc(-c3ccc(-c4nc5cc(F)ccc5[nH]4)cc3)cc2)CC(C)O1.O=C(O)C(F)(F)F` (stereo not given): the Inhibition is 40%.

As to `COc1ccc(NC(=O)/C=C/c2cc(Br)ccc2F)cc1OCCN(C(C)C)C(C)C.O=C(O)C(F)(F)F`, the Inhibition worked out at 22%. For `COc1c(C2=CCN(CCCCNC(=O)c3ccc(-c4ccc(C#N)cc4)cc3)CC2)c(C)cc2c1C(C)(C)CCC2(C)C`, the Inhibition is 18%. To `CS(=O)(=O)Nc1cccc(-c2cnc3[nH]cc(-c4cccc(CN)c4)c3c2)c1` belongs 25%; to `Cc1cccc(OCC2CCN(c3ncc(C(=O)NC4CC4)cc3Cl)CC2)c1`, 0%. `Br.CCc1c(CCNCCCCCCNCCc2ccc(Br)cc2)ccc(O)c1O`: the Inhibition is reported as 11%.

In turn, `FC(F)(F)c1ccc2[nH]ccc(=NN=CC=Cc3ccccc3)c2c1` yielded an Inhibition of 0%. For the compound `C=C[C@H]1CN2CC[C@H]1C[C@H]2[C@H](O)c1ccnc2ccc(OC)cc12.O.O=S(=O)(O)O`, the Inhibition is recorded as 0%. In turn, `CN(C)CCCOc1cccc(NC(=O)Nc2ccc(-c3ccccc3)cc2)c1.O=C(O)C(F)(F)F` gave an Inhibition of 9%. Compound `CN(C)c1ccc(CN2CCC(CNC(=O)c3cc(-c4cccc(F)c4)cs3)C2)cc1.O=C(O)C(F)(F)F` (stereo not given) came in with an Inhibition of 48%.

In turn, `Cl.O=C(NCCCCN1CCC(c2ccc(OC(F)(F)F)cc2)CC1)c1ccc(NC(=O)c2ccc(Cl)cc2)cc1` returned an Inhibition of 24%. To `Cl.Oc1ccc(CCNc2nc(NCCCOc3ccccc3-c3ccc(C(F)(F)F)cc3)nc(N3CCNCC3)n2)cc1` belongs 64%. Next, `COc1cc2ccccc2c(OC)c1CNCCCCCCNCc1c(OC)cc2ccccc2c1OC.CS(=O)(=O)O`: 100%; `COc1ccc(-c2cc(C(=O)N[C@@H](Cc3ccccc3)C(=O)NCCN3CCCCC3)ccc2O)cc1`: 0%. `CN(C)c1ccc(-c2ccc(C(=O)NC3CCN(Cc4ccc(F)cc4)CC3)s2)cc1.O=C(O)C(F)(F)F` gave an Inhibition of 34%.

`O=C(Nc1ccc(-c2nc3ccccc3[nH]2)cc1)C1CCN(Cc2cccc(F)c2F)CC1` registered an Inhibition of 23%.

The compound `COc1ccc(OC)c(NC(=O)CSc2nc(-c3ccccc3Cl)ns2)c1` gave an Inhibition of 0%. In turn, `COc1ccc(CN2CCCC(C(=O)c3ccc(C(F)(F)F)cc3)C2)c(O)c1` (stereo not given) came in with an Inhibition of 0%. `COc1ccc2nccc(N3CCC(NCCNS(=O)(=O)c4ccc5c(c4)NC(=O)CS5)C3)c2n1.Cl` (stereo not given) had an Inhibition of 12%. `COc1ccc(-c2cccc(NC(=O)c3ccc(F)cc3)c2)cc1CN1CCCN(C)CC1.O=C(O)C(F)(F)F` yielded an Inhibition of 26%. To `CCOC(=O)NOC(C(=O)O)c1ccccc1` (stereo not given) belongs 4%; to `Cc1cccc2nc(-c3cccc(-c4ccc(NC(=O)Nc5ccsc5)cc4)c3)[nH]c12`, 27%; to `CN(Cc1ccc(-c2ccc(C(F)(F)F)cc2)cc1)C(=O)Cn1c(CCc2cccc(F)c2F)cc(=O)c2ccc(OCCCN3CCCCC3)cc21.O=C(O)C(O)C(O)C(=O)O`, 79%.

Compound `CC(C)C[C@H](NC(=O)OC(C)(C)C)C(=O)Nc1ccc(Cc2ccc(NC(=O)[C@H](CC(C)C)NC(=O)OC(C)(C)C)cc2)cc1` had an Inhibition of 0%. Next, `Cc1cccc2nc(-c3ccc(-c4ccc(NC(=O)Nc5ccc(F)c(F)c5F)cc4)s3)[nH]c12`: 58%; `Cc1cccc2nc(-c3ccc(-c4ccc(CN5CCN(CCC#N)CC5)cc4)cc3)[nH]c12.O=C(O)C(F)(F)F`: 48%; `COc1ccc(CCn2c(=N)c(C(=O)NCc3ccccc3)cc3c(=O)n4ccccc4nc32)cc1`: 14%. Next, `CCCCN(CCCC)Cc1cc2ccccc2cc1O.Cl`: 9%; `O=C(Nc1ccc2c(c1)CCN(C1CCC1)CC2)c1cn(-c2ccccc2)nc1-c1ccccc1.O=C(O)C(F)(F)F`: 38%; `Cc1cc(NC2CCCC2)nc(Nc2ccccc2C)n1`: 0%. Next, `Cc1ccc(Oc2ncccc2C(=O)Nc2cccc3cccnc23)c(C)c1`: 0%. Take `O=C(Nc1cccc(-c2cccc(-c3ccc(F)cc3)n2)c1)c1ccc([N+](=O)[O-])o1`: the Inhibition turned out to be 100%. In turn, `Cc1cccc2nc(-c3ccc(-c4ccc(CNCC5CCCO5)cc4)cc3)[nH]c12.O=C(O)C(F)(F)F` (stereo not given) registered an Inhibition of 36%.

The compound `Cc1noc(-c2ccccc2)c1NC(=O)NC1CCN(CCCCCNC(=O)/C=C/c2ccc(Cl)c(Cl)c2)CC1` yielded an Inhibition of 0%. Next, `COc1cccc2c(N/N=C/c3ccccc3[N+](=O)[O-])cc(C)nc12`: 0%; `COc1cc(-c2nc(C(C)(C)CN)[nH]c2-c2ccncc2)ccc1Br.Cl`: 17%. To `CCC(C)CN1CCCN(c2ccc(NC(=O)c3cccs3)cc2)CC1.O=C(O)C(F)(F)F` (stereo not given) belongs 4%.
